We go through 102 molecules from PubChem BioAssay AID485314 (National Center for Advancing Translational Sciences (NCATS), 2010).

In all, about 340,000 compounds went through this assay and about 4,500 (1.3%) were called active. Entries that show only a call come without a potency. Another 5% or so got no clear call; they are omitted. Calls follow the shape of the dose curve; as a rule, active = well fitted inhibition curve with a large enough effect; inconclusive = small, poorly fitted or top-dose-only effect, or another doubt; inactive = no such curve, though single readings can be large or run the other way. Many of the other results were omitted from the sample, so actives are more common in it than they were.
Potency is read from the fitted curve at half-maximal effect.

This test concerns the target DNA polymerase beta (Homo sapiens) (UniProt P06746). The experiment in a line: qHTS Assay for Inhibitors of DNA Polymerase Beta. The following applies: Pol beta primer extension/strand displacement, fluorescence kinetic; series mostly up to 114 µM. The method, boiled down:
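Reaction started by 50 nM substrate onto compound-treated Pol beta (10 nM, 15 min preincubation, room temperature); plates read at 0 min and 10 min. Normalized concentration-effect data fitted by four-parameter Hill equation.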
On the technique in general: In qHTS, concentration-response curves come from the screen itself.
For the molecule `CCOc1ccc(C(=O)/C=C/c2cn(CC(O)CN3CCCCCC3)c3ccccc23)cc1` (configuration not stated), the Potency entry is “inactive”.

In the case of `CCOc1ccc(NC(=O)c2cc(S(=O)(=O)N3CCCC3)c[nH]2)cc1`, the Potency result is “inactive”.

Consider `Cc1ccc(C(=O)NNC(=O)c2cccs2)cc1`, for which the Potency entry is “inactive”.

`O=C(/C=C/c1ccco1)Nc1ccc(Oc2ccccc2)cc1`: the Potency result was “inactive”.

On to `COc1ccc(OC)c(NC(=O)Cc2cccs2)c1`, for which the Potency was 50.1 µM (active).

As for `COc1ccc(-c2nc(Cn3c(=O)cc(C)c4c(C)nn(-c5ccccc5)c43)c(C)o2)c(OC)c1`, the Potency result was “inactive”.

In the case of `Cc1ccc(OCC(=O)NCCCNC(=O)c2ccco2)cc1C`, the Potency result was “inactive”.

Regarding `O=C(CSc1nc2ccccc2nc1Cc1ccccc1)N1CCCCC1`, the Potency result is “inactive”.

Turning to `Fc1ccc(-c2ccc(-c3nn4c(-c5ccco5)nnc4s3)o2)cc1`, the Potency is 44.7 µM (active).

With `C/C=C(/C)C(=O)Nc1cccc(C2=NOC3(C2)C[C@@H](C(N)=O)N(C(=O)C2(C)CC2)C3)c1` (some centres not stated), the Potency result is “inactive”.

For the molecule `O=C(Cc1ccc(F)cc1)N/N=C/c1ccc2c(c1)OCO2`, the Potency result was “inactive”.

For `CCOc1ccc(OCC)c(NC(=O)CN(c2ccc(C)cc2)S(=O)(=O)c2c(C)n[nH]c2C)c1`, the Potency result was “inactive”.

As for `CC(C)c1ccc(Nc2nnc(SCC(=O)c3nnc(-c4ccccc4)o3)s2)cc1`, the Potency is 39.8 µM (active).

For the molecule `O=C(Nc1ccc(S(=O)(=O)N2CCCCC2)cc1)c1cnccn1`, the Potency entry was “inactive”.

On to `CCOC(=O)c1ccc(NC(=O)Cn2c(=O)cc(C)c3c(C)nn(-c4cccc(F)c4)c32)cc1`, for which the Potency entry was “inactive”.

With `CCOc1ccccc1CNC(=O)c1ccc(-n2c(C)cc3c2CCC(C)C3)cc1` (configuration not stated), the Potency entry was “inactive”.

As to `COc1ccc(C(=O)/C=C/c2ccc(-c3ccccc3)cc2)cc1CSCC(=O)O`, the Potency entry was “inactive”.

With `CC(=O)N1CCc2cc(Br)cc(S(=O)(=O)CCC(=O)NCCc3ccc(Cl)cc3)c21`, the Potency entry was “inactive”.

Take `Cc1ccc(-c2nn(-c3ccccc3)cc2/C=C2\SC(=S)N(CCCCCC(=O)O)C2=O)o1`: the Potency is 50.1 µM (active).

Regarding `CCCn1ccc2c(OCC(=O)NCc3ccc(F)cc3)cccc2c1=O`, the Potency result was “inactive”.

As to `Cc1ccc(-c2nnc(SCC(=O)NCc3ccccc3)nc2-c2ccc(C)cc2)cc1`, the Potency result was “inactive”.

As to `CCOC(=O)CCCNC(=O)COC(=O)/C=C/c1ccc2c(c1)OCO2`, the Potency result is “inactive”.

Consider `COc1ccc(OC(C)C(=O)NCCc2nc3ccccc3[nH]2)cc1` (configuration not stated), for which the Potency entry was “inactive”.

As to `COC(=O)c1sc2ncccc2c1-n1c(C)ccc1C`, the Potency result was “inactive”.

Turning to `CCn1c(C)c(C)c2cc(C(=O)NCCc3cc(OC)ccc3OC)ccc21`, the Potency result is “inactive”.

For `CC1=C(c2ccc(C)cc2)S(=O)(=O)NC1=NCCCN1CCN(c2cc(C)ccc2C)CC1`, the Potency entry is “inactive”.

For the molecule `CN(C)CCNC(=O)c1[nH]nc2c1CCc1ccccc1-2`, the Potency result was “inactive”.

As for `COc1ccccc1C(=O)OCc1cc(=O)n2nc(-c3cccs3)sc2n1`, the Potency is 17.8 µM (active).

For the molecule `CCC(=O)N1c2ccccc2CC1C(=O)N1CCN(c2cccc(OC)c2)CC1` (configuration not stated), the Potency entry was “inactive”.

Turning to `O=C(CNS(=O)(=O)c1cccs1)N1CCN(c2ccccc2Cl)CC1`, the Potency result was “inactive”.

For the molecule `COC(=O)c1ccc(NC(=O)CSc2n[nH]c(-c3ccccc3)n2)cc1`, the Potency entry is “inactive”.

For `Nc1nc(NCC(=O)O)nc(N2CCCCCC2)c1[N+](=O)[O-]`, the Potency result was “inactive”.

As to `COc1cc(CNC(=O)c2cc3n(n2)CCCN(Cc2cccc(F)c2)C3=O)cc(OC)c1OC`, the Potency result was “inactive”.

`CC(C)(C)c1ccc(C(=O)NCC(c2ccc(Cl)cc2)N2CCOCC2)cc1` (configuration not stated): the Potency entry is “inactive”.

For `CCc1cccc(C)c1Nc1c(-c2ccc(N(C)C)cc2)nc2ncccn12`, the Potency entry was “inactive”.

`Cc1ccccc1NC(=O)CN1C(=O)N/C(=C\c2cccn2-c2cccc(C(=O)O)c2)C1=O`: the Potency was 2.24 µM (active).

`C/C(=N\NC(=O)c1ccccc1F)c1ccccn1`: the Potency result is “inactive”.

For the molecule `CCCc1cc(=O)n2[nH]c(NCc3ccc(CC)cc3)nc2n1`, the Potency entry is “inactive”.

Regarding `CC(=O)Nc1cccc(NC(=O)CSc2nccn2Cc2ccc3c(c2)OCO3)c1`, the Potency result was “inactive”.

With `CCc1ccccc1N(C)C(=O)C1CCCN(c2ncnc3onc(-c4ccc(F)cc4)c23)C1` (configuration not stated), the Potency result was “inactive”.

Consider `COc1ccc(NC(=O)c2ccco2)cc1NC(=O)COc1ccc(C)c(C)c1`, for which the Potency was 11.2 µM (active).

As to `CCOCCn1c(C(C)C)nc2ccccc21`, the Potency result was “inactive”.

In the case of `CNc1ccc(-c2nc(-c3ccco3)no2)cc1[N+](=O)[O-]`, the Potency entry is “inactive”.

As for `O=C(c1cc2c(s1)CCC2)N1CCN(c2ccccc2)CC1`, the Potency was 17.8 µM (active).

Consider `COc1cc2nc(NCC(C)c3ccccc3)n3nc(-c4ccccc4)nc3c2cc1OC` (configuration not stated), for which the Potency result was “inactive”.

As to `COc1cc(C(=O)N2CCN(c3ccc(Nc4ccc(C)cc4)nn3)CC2)cc(OC)c1OC`, the Potency entry is “inactive”.

`CCN1CCN(CCCNC(=O)c2ccc3c(c2)sc2nc(-c4ccc(OC)cc4)cn23)CC1`: the Potency result is “inactive”.

For the molecule `Cc1cc(=O)n2[nH]c(-c3sccc3-n3c(C)ccc3C)cc2n1`, the Potency was 44.7 µM (active).

Turning to `COc1cc(-c2noc(-c3ccc(N4CCCC4)c([N+](=O)[O-])c3)n2)cc(OC)c1OC`, the Potency entry is “inactive”.

Take `Cc1cc(C)cc(NC(=O)c2cnc3sc(N4CCCC4)nn3c2=O)c1`: the Potency entry was “inactive”.

Turning to `COc1ccccc1Nc1c2c(nc3ccc(NC(=O)/C=C/c4cc(OC)c(OC)c(OC)c4)cc13)CCCC2`, the Potency result is “inactive”.

In the case of `CC(C)(C)c1ccc(C(=O)N2CCC(c3nc(-c4ccc(S(=O)(=O)N5CCCC5)cc4)no3)CC2)cc1`, the Potency entry is “inactive”.

As to `Cc1cc([N+](=O)[O-])ccc1NC(=O)c1ccc(NC(=O)C(C)C)cc1`, the Potency entry was “inactive”.

Consider `Cc1ccn2c(Nc3ccc4c(c3)OCCO4)c(-c3ccc(C)s3)nc2c1`, for which the Potency entry is “inactive”.

On to `Cc1c(C(=O)NCc2ccccc2Br)oc2ccc3c(c12)C(=O)CC(C)(C)O3`, for which the Potency entry was “inactive”.

As to `CCCCNC(=O)CSc1nc2n[nH]c(C)c2c(=N)n1-c1cccc(Cl)c1C`, the Potency result was “inactive”.

On to `O=C(Nc1ccc(C(=O)N2CCCCC2)cc1)c1cccc([N+](=O)[O-])c1`, for which the Potency entry is “inactive”.

On to `O=C(COc1ccccc1Cl)Nc1ccc2nc(SCC(=O)N3CCCC3)sc2c1`, for which the Potency entry was “inactive”.

For the molecule `O=C(O)CCC(=O)N(Cc1ccccc1)Cc1ccccc1`, the Potency result was “inactive”.

`CCN1CCN(c2ncnc3c2cnn3-c2ccc(C)c(C)c2)CC1`: the Potency result is “inactive”.

Take `Cn1c(=O)oc2cc(S(=O)(=O)CCC(=O)NCCc3ccc(Cl)cc3)ccc21`: the Potency entry was “inactive”.

Regarding `O=C1c2cccc3cccc(c23)C(=O)N1CCCCCc1n[nH]c(=S)o1`, the Potency entry is “inactive”.

As to `N#Cc1c(-c2ccccc2)cc(-c2ccccc2)nc1SCC(=O)O`, the Potency result was “inactive”.

Regarding `CCCN1CCN(C(=O)Cn2ncc3ccccc32)CC1`, the Potency is 12.6 µM (active).

Regarding `Cc1ccc(C)c(N2CCN(C(c3ccccc3)c3nnc(-c4ccccc4)o3)CC2)c1` (configuration not stated), the Potency result is “inactive”.

For `O=C(c1cnn(-c2ccc(F)cc2)c1-n1cccc1)N1CCN(c2ccc(F)cc2)CC1`, the Potency result is “inactive”.

Take `CCCNC(=S)N1CCCC(c2nc3ccccc3[nH]2)C1` (configuration not stated): the Potency entry was “inactive”.

Turning to `C=C(C)C(=O)Nc1cccc(C2=NOC3(C2)C[C@H](C(N)=O)N(C(=O)C(c2ccccc2)c2ccccc2)C3)c1` (some centres not stated), the Potency is 14.1 µM (active).

With `COc1ccc(/C=N\NC(=O)c2sc(N)nc2C)cc1OC`, the Potency was 17.8 µM (active).

Turning to `CCC(=O)N1CCc2cc(S(=O)(=O)NC(CC(C)C)C(=O)NCCc3cccc(C)c3)ccc21` (configuration not stated), the Potency entry is “inactive”.

On to `CCOc1ccc(Nc2nc(Cc3nnc(SCC(=O)NC4CCCC4)n3C)cs2)cc1`, for which the Potency entry was “inactive”.

`Cc1ccc(Cn2c(C)nc3c(c2=O)c2nc4ccccc4nc2n3Cc2ccco2)cc1`: the Potency was 10 µM (active).

On to `CCOc1ccc(OCC)c(NC(=O)CCS(=O)(=O)c2ccc(C)cc2)c1`, for which the Potency result is “inactive”.

For the molecule `COCCCn1c(SCC(=O)NC2CCCC2)nnc1-c1ccccc1`, the Potency result was “inactive”.

Regarding `Oc1ccc(-c2nc3ccc(Cl)cn3c2Nc2ccc3c(c2)OCO3)cc1`, the Potency result is “inactive”.

With `CCOC(=O)C1CCN(C(c2ccc(F)cc2)c2sc3nc(-c4ccco4)nn3c2O)CC1` (configuration not stated), the Potency result is “inactive”.

For the molecule `Cc1cc(=O)n2[nH]c(-c3cccc(Cl)c3)cc2n1`, the Potency entry was “inactive”.

For the molecule `COc1cc2ccccc2cc1C(=O)Nc1cccc(-c2nc3ccccc3o2)c1`, the Potency entry was “inactive”.

`CCOC(=O)c1c(NC(=O)/C=C/c2ccco2)sc(C)c1C`: the Potency result was “inactive”.

Regarding `COc1cc(/C=N/NC(=O)CNC(=O)c2ccncc2)ccc1OC(C)=O`, the Potency entry was “inactive”.

Consider `O=c1nc2s/c(=C\c3ccco3)c(=O)n2nc1Cc1ccccc1`, for which the Potency is 14.1 µM (active).

With `O=C(Nc1ccc(NC(=O)c2cccs2)cn1)c1ccco1`, the Potency result was “inactive”.

Take `COc1ccc(Cl)cc1NC(=O)CCC(=O)c1ccc(C)cc1`: the Potency result was “inactive”.

`CC(C)CNC(=O)COC(=O)/C=C/c1ccccc1[N+](=O)[O-]`: the Potency result is “inactive”.

With `C/C=C\C=C\C(=O)N1CC2(CC(c3cccc(NC(=O)/C(C)=C\C)c3)=NO2)C[C@H]1C(N)=O` (some centres not stated), the Potency result is “inactive”.

Regarding `CCC(=O)N1c2ccc(S(=O)(=O)NCc3ccco3)cc2CC1C` (configuration not stated), the Potency is 0.398 µM (active).

As to `Cc1cccc(NC(=O)c2ccc(F)c(S(=O)(=O)N(C)C3CCCCC3)c2)c1`, the Potency result is “inactive”.

As to `N#Cc1c(N2CCCCC2)nc(N)c2c(N)nc(SCC(=O)O)cc12`, the Potency was 35.5 µM (active).

With `CCN(CC)CCOc1ccc2c(c1)C(=NNC(=O)c1ccccn1)c1cc(OCCN(CC)CC)ccc1-2`, the Potency is 2.82 µM (active).

For `Cc1c(Cl)cnc(NC(=O)COC(=O)c2ccc(S(=O)(=O)NCc3ccco3)cc2)c1Cl`, the Potency is 31.6 µM (active).

As for `CN(Cc1ccccc1)c1ncnc2onc(-c3ccc(F)cc3)c12`, the Potency result is “inactive”.

In the case of `Cc1ccccc1CNC(=O)CCCn1nc(C)c2sc3ccccc3c2c1=O`, the Potency entry is “inactive”.

As for `C/C(=N\NC(=O)Cc1ccc(Cl)cc1)c1ccccn1`, the Potency result is “inactive”.

Consider `Cc1ccc(CCNC(=O)c2ccc(CNS(=O)(=O)c3ccc(C)cc3)cc2)cc1`, for which the Potency entry is “inactive”.

Consider `O=C(CSC(=S)N1CCOCC1)c1ccccc1`, for which the Potency result was “inactive”.

With `O=C(NCc1ccccc1)c1ccc2c(c1)nc1n2CCCCC1`, the Potency result is “inactive”.

Turning to `COc1cc(NC(=O)CN2CCN(S(=O)(=O)c3ccc(Br)cc3)CC2)cc(OC)c1`, the Potency result is “inactive”.

As to `COc1cccc(-c2nnc3n(CCc4ccccc4)c(=O)c4ccccc4n23)c1O`, the Potency result was “inactive”.

As to `CCOC(=O)c1c(C)oc2nc(C)nc(Nc3ccc(CC)cc3)c12`, the Potency entry was “inactive”.

Regarding `COc1ccccc1N1CCN(S(=O)(=O)CCNC(=O)COc2ccc(F)cc2)CC1`, the Potency result is “inactive”.

`Cc1cc(C)c2nc(-c3ccco3)cc(C(=O)O)c2c1`: the Potency was 7.08 µM (active).

Turning to `Cc1cccc(C(=O)c2cccc(C)c2)c1`, the Potency result was “inactive”.
